Experimental data taken from PubChem BioAssay (NCATS).
Several values for one entry are separate records, joined by “and”; a condition that tells them apart may be missing. Identical values can stand only once. Records with an inconclusive call do not appear. Activity calls are given as the source filed them. Unless noted, the call rests on the fitted dose curve; in most records, active means well fitted curve in the direction sought with a large enough effect; inconclusive means small, poorly fitted or top-dose-only effect, or another doubt; inactive means no such curve, though single readings can be large; an effect the other way counts as inactive or inconclusive.

How the values were obtained:
[1] = qHTS assay for small molecule activators of the nuclear factor-kappa B (NF-kB) signaling pathway (AID 651749; active means well fitted activation curve with a large enough effect in the signal ratio; the % refers to the signal ratio; further: series mostly up to about 77 µM; % of control where 0% means no effect); conditions: NF-kB-bla ME-180 cells, beta-lactamase FRET ratio, 16 h; stronger effect = higher value
Summary of the method: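 NF-kB-bla ME-180 cells, 2,000/well; 23 nL compound or DMSO pinned; 16 hr, 37C/5% CO2; beta-lactamase FRET read-out.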

[2] = qHTS assay for small molecule disruptors of the mitochondrial membrane potential - 1 hr assay (AID 651754; calls by dose curve; further: on the % scale 0 is the no-effect control and ±100 the full control effect; nearly all actives have a fitted effect of over 35% in size)
Summary of the method: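 In this qHTS format, a 1 hr compound treatment of HepG2 cells precedes Mito-MPS staining, and membrane potential is judged from aggregate (red) against monomer (green) fluorescence intensity.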

[3] = qHTS assay for small molecule disruptors of the mitochondrial membrane potential - 5 hr assay (AID 651755; calls by dose curve; further: on the % scale 0 is the no-effect control and ±100 the full control effect; nearly all actives have a fitted effect of over 40% in size)
Summary of the method: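 Read-out: ratiometric Mito-MPS fluorescence, green monomer (ex 490/em 535) vs red mitochondrial aggregate (ex 540/em 590). HepG2 cells treated 5 hr at 37C before 30 min dye loading.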

[4] = biological target: Tumor necrosis factor (Homo sapiens) (UniProt P01375); assay: qHTS assay to identify small molecules that stimulate Tumor Necrosis Factor-alpha (TNF-alpha) secretion (AID 651757; active means well fitted curve in the direction sought with a large enough effect in the signal ratio; the % refers to the signal ratio; further: 0% is about no effect)
Sequence of Tumor necrosis factor (Homo sapiens) (P01375 whole entry, looked up): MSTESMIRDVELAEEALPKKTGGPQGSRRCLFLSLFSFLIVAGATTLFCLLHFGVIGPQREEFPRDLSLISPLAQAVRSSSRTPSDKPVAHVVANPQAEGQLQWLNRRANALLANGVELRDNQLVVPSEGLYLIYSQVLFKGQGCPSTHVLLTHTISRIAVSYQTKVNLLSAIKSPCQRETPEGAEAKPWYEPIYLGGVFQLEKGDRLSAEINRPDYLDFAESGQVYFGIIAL
Summary of the method: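 Using 3000 THP-1 cells per well, compounds and controls were applied for 17 hrs at 37 C. Detection followed with two labeled anti-TNF-alpha antibodies (cryptate donor, XL665 acceptor) for 3 hr at room temperature, measured by TR-FRET.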

[5] = qHTS assay to identify small molecules that stimulate interleukin-8 (IL-8) secretion (AID 651758; active means well fitted activation curve with a large enough effect in the signal ratio; the % refers to the signal ratio; further: 0% is about no effect)
Summary of the method: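 Compounds are added to THP-1 cells (2000 per well) and left 16 hrs at 37 C. A labeled anti-IL-8 antibody pair is then added, and IL-8 secretion is measured by time-resolved FRET after 1-3 hrs at room temperature.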

[6] = qHTS assay for environmental chemicals that activate the Aryl hydrocarbon Receptor (AhR) signaling pathway (AID 651777); conditions: 1A2-DRE human hepatoma cells, luciferase, 24 h; activation: stronger effect = higher value; further: % of control where 0% means no effect; nearly all actives have a fitted effect of over 15% in size
Summary of the method: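 AhR activation is scored as a rise in luciferase from a stable DRE–CYP1A2 promoter construct in human hepatoma cells. Treatment lasts 24 hr at 37 C; detection uses One-Glo after 30 min at room temperature.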

[7] = biological target: Peroxisome proliferator-activated receptor alpha (Homo sapiens) (UniProt Q07869); assay: qHTS assay for small molecule agonists of the peroxisome proliferator-activated receptor alpha (PPARalpha) signaling pathway (AID 651778); conditions: PathHunter PPARalpha complementation, chemiluminescence, 6 h; max response: stronger effect = higher value; further: % of control where 0% means no effect
Sequence of Peroxisome proliferator-activated receptor alpha (Homo sapiens) (Q07869 whole entry, looked up, the tested form may be a part): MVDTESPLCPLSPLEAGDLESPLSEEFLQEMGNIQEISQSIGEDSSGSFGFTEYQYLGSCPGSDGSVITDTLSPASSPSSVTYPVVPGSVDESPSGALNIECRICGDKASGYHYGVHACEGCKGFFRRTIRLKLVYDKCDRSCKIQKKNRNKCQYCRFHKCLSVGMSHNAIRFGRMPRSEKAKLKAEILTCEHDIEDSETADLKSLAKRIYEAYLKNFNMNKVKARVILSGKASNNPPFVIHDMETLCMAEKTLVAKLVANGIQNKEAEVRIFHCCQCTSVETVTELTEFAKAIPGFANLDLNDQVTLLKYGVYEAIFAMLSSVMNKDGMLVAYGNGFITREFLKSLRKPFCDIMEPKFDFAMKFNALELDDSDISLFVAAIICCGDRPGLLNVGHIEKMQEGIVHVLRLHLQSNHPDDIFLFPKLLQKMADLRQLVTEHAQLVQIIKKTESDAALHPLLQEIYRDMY
Summary of the method: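 Enzyme-fragment complementation assay in which ligand-bound PPARalpha translocates and forms an active enzyme that generates chemiluminescence. Cells were plated overnight, exposed to compound for 6 hr at 37 C, and then given detection reagent for 60 min at room temperature.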

[8] = biological target: Nuclear receptor ROR-gamma (Homo sapiens) (UniProt P51449); assay: qHTS assay for small molecule antagonists of the retinoid-related orphan receptor gamma (ROR-gamma) signaling pathway (AID 651802);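 further: CHO cells with doxycycline-induced ROR-gamma expression; luciferase reporter luminescence driven by ROR response element; series mostly up to about 92 µM; on the % scale 0 is the no-effect control and ±100 the full control effect; nearly all actives have a fitted effect of over 60% in size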
Sequence of Nuclear receptor ROR-gamma (Homo sapiens) (P51449 whole entry, looked up): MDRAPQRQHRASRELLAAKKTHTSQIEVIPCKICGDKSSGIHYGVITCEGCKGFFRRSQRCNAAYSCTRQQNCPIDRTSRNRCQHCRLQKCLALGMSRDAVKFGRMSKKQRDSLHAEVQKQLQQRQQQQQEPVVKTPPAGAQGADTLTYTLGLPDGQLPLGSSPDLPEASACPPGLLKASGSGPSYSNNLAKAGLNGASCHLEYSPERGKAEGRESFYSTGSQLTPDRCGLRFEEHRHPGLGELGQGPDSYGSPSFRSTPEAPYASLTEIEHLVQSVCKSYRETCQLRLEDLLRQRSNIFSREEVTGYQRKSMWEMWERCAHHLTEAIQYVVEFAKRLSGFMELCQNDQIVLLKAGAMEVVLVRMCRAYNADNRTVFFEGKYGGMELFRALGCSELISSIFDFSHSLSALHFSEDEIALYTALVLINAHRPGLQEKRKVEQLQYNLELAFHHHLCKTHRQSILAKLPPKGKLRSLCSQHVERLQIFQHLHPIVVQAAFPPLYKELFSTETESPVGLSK
Summary of the method: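 Doxycycline-induced reporter activity in engineered CHO cells (TET-inducible ROR, RORE-LUC) was measured by luminescence after 16hr compound exposure at 37C.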

[9] = qHTS assay for small molecule agonists of the antioxidant response element (ARE) signaling pathway measured by Nrf2-dependant transcriptional activity (AID 720636; active means well fitted curve in the direction sought with a large enough effect in the repeat runs; an effect the other way counts as inactive or inconclusive; further: % of control where 0% means no effect)
Summary of the method: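 First, ARE-luc HepG2 cells attached for 6 hr at 37 C in 1% dialyzed FBS medium. Next, compound or DMSO was added and incubated 16 hr. Finally, ONE-Glo reagent was added and luminescence measured after 30 min.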

[10] = qHTS assay for small molecule antagonists of the retinoid-related orphan receptor gamma (ROR-gamma) signaling pathway - cell viability counter screen (AID 720652; active means well fitted curve in the direction sought with a large enough effect in the repeat runs; an effect the other way counts as inactive or inconclusive;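 further: CHO reporter cells with doxycycline-induced ROR-gamma expression; series mostly up to about 92 µM; compound exposure lasted 16 hr before ATP read; on the % scale 0 is the no-effect control and ±100 the full control effect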)
Summary of the method: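 ATP-based viability readout in the ROR-gamma reporter CHO cells after 16 hr compound exposure under doxycycline induction.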

[11] = qHTS assay for small molecule agonists of the antioxidant response element (ARE) signaling pathway measured by Nrf2-dependant transcriptional activity - cell viability counter screen (AID 720653; active means well fitted curve in the direction sought with a large enough effect in the repeat runs; an effect the other way counts as inactive or inconclusive; further: on the % scale 0 is the no-effect control and ±100 the full control effect); conditions: ARE-bla HepG2 viability, CellTiter-Glo ATP luminescence, 16 h; max response: stronger effect = lower value
Summary of the method: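 ARE-bla HepG2 cells treated with compounds for 16 h at 37C; this counter screen measures viability as intracellular ATP by CellTiter-Glo luminescence after 30 min at room temperature.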

[12] = qHTS assay for cell viability of HEK293 cells (AID 743288); conditions: ATP luminescence (CellTiter-Glo), 18 h; max response: stronger effect = lower value; further: on the % scale 0 is the no-effect control and ±100 the full control effect; nearly all actives have a fitted effect of over 50% in size
Summary of the method: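 Quantitative high-throughput screen: compounds were pinned onto parental HEK293 cells (2,000 per well) after a minimum 5 h settling at 37 C, incubated 18 h at 37 C, and intracellular ATP measured by luciferase luminescence.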

[13] = qHTS assay for cell viability of the p53RE-bla HCT-116 cell line (AID 743292); further: on the % scale 0 is the no-effect control and ±100 the full control effect; nearly all actives have a fitted effect of over 55% in size
Summary of the method: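 Quantitative high-throughput format: compounds in DMSO were pinned onto p53RE-bla HCT-116 cells (4,000/well) and incubated 16 h at 37 C. Total intracellular ATP, read by CellTiter-Glo luminescence, reflects viable cell number.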

[14] = HepG2 viability counterscreen (readout 2: ATP content) against the NCATS DSHEA and TCM libraries (AID 1794840);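 further: HepG2 cells exposed to substances for about 24 h; 0% is about no effect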
Summary of the method: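 Cytotoxicity was assessed in HepG2 cells plated at 1,000 cells/well and exposed for about 24 hours to a concentration series. Protease activity and ATP content were measured sequentially in each well.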

[15] = biological target: Cytochrome P450 3A4 (Homo sapiens) (UniProt P08684); assay: qHTS for inhibitors of CYP3A4 against the NCATS DSHEA and TCM libraries (AID 1919971);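 further: on the % scale 0 is the no-effect control and ±100 the full control effect; inhibition lowers luminescence from luciferin made by CYP3A4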
Sequence of Cytochrome P450 3A4 (Homo sapiens) (P08684 whole entry, looked up, canonical isoform): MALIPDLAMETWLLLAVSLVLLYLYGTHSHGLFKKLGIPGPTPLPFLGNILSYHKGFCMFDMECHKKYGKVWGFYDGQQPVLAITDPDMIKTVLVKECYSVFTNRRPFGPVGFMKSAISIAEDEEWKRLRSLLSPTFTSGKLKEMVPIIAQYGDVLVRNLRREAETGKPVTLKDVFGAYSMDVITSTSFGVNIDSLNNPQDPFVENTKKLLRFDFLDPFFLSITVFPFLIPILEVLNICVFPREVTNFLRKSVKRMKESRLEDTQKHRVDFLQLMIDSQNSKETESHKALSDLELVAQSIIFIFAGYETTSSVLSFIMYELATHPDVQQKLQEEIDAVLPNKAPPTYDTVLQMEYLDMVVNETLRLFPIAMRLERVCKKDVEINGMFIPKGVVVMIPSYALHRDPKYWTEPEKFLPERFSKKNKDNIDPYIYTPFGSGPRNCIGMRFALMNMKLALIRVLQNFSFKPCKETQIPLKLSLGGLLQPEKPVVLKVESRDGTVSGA
Summary of the method: (§1)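 Isoform-specific enzyme and substrate levels; enzyme-free wells as background. Reaction: 1x NADPH regenerating system, 30-45 min, room temperature, shielded from light; luminescent detection reagent added, 30 min.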

[16] = biological target: Cytochrome P450 2D6 (Homo sapiens) (UniProt P10635); assay: qHTS for inhibitors of CYP2D6 against the NCATS DSHEA and TCM libraries (AID 1919972); further: on the % scale 0 is the no-effect control and ±100 the full control effect
Sequence of Cytochrome P450 2D6 (Homo sapiens) (P10635 whole entry, looked up): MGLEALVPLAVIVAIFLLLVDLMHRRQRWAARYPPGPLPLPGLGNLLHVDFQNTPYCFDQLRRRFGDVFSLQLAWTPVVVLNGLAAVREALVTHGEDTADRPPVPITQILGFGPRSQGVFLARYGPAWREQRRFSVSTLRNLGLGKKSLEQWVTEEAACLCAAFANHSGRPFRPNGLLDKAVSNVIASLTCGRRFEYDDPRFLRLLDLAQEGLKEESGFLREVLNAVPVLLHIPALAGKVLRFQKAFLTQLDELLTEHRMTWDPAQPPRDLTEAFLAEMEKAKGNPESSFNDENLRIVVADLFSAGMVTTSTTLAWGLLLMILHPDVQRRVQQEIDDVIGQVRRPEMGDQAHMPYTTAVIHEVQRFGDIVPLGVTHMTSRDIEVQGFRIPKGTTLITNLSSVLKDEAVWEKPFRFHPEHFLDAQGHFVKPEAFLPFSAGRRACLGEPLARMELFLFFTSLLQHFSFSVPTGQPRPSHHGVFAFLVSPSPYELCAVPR
Summary of the method: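 qHTS, concentration–response format with most substances from 19.5 nM. CYP2D6 + pro-luciferin substrate, 15 min with compound, then 1x NADPH regen, 30–45 min RT dark. Glo detection 30 min, luminescence. Quinidine control.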

[17] = biological target: Cytochrome P450 2C19 (Homo sapiens) (UniProt P33261); assay: qHTS for inhibitors of CYP2C19 against the NCATS DSHEA and TCM libraries (AID 1919974);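 further: luminescence from luciferin released by CYP2C19 oxidation of a pro-luciferin substrate; on the % scale 0 is the no-effect control and ±100 the full control effect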
Sequence of Cytochrome P450 2C19 (Homo sapiens) (P33261 whole entry, looked up): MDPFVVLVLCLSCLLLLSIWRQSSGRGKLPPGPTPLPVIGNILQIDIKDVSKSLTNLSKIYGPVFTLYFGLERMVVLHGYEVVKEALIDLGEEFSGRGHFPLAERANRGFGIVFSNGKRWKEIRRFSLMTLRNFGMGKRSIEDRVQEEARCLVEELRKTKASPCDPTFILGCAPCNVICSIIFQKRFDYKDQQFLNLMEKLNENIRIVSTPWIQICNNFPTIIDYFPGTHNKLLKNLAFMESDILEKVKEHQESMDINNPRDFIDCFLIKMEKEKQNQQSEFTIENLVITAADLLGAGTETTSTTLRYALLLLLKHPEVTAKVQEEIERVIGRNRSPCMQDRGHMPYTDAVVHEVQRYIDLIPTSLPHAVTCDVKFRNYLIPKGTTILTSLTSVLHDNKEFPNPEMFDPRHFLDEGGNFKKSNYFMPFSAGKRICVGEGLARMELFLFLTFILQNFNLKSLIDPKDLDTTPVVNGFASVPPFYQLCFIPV
Summary of the method: as §1

[18] = KB-3-1 P-gp reporter qHTS against the NCATS DSHEA and TCM libraries (AID 1919975); further: 0% is about no effect
Summary of the method: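 72 h exposure of KB-3-1 cells (DMEM, 10% FBS) to DSHEA/TCM samples, concentration-response; cell viability measured as CellTiter-Glo luminescence after 30 min at room temperature.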

[19] = qHTS Counterscreen for compound interference against the NCATS DSHEA and TCM libraries (AID 1919978); conditions: firefly luciferase detection reagent interference, luminescence; further: % of control where 0% means no effect
Summary of the method: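 Read-out is luminescence after 30 min at RT with luciferin detection reagent. Before that, compounds (19.5 nM to 39.8 uM final) sat 15 min at RT with 1 uM D-luciferin or 100 mM potassium phosphate buffer. PTC124 served as intraplate control.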

[20] = Dual reporter qHTS for agonist of Pregnane X Receptor (hPXR) against the NCATS DSHEA and TCM libraries: Fluorescence readout (AID 1920058); further: 0% is about no effect
Summary of the method: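 In this qHTS counter-read, reporter-bearing HepG2 cells in charcoal-stripped serum received substances for approximately 24 h before viability was assessed fluorometrically with CellTiter-Fluor.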

[21] = biological target: Nuclear receptor subfamily 1 group I member 2 (Homo sapiens) (UniProt O75469); assay: Dual reporter qHTS for agonist of Pregnane X Receptor (hPXR) against the NCATS DSHEA and TCM libraries: Luminescence readout (AID 1920059); further: 0% is about no effect
Sequence of Nuclear receptor subfamily 1 group I member 2 (Homo sapiens) (O75469 whole entry, looked up): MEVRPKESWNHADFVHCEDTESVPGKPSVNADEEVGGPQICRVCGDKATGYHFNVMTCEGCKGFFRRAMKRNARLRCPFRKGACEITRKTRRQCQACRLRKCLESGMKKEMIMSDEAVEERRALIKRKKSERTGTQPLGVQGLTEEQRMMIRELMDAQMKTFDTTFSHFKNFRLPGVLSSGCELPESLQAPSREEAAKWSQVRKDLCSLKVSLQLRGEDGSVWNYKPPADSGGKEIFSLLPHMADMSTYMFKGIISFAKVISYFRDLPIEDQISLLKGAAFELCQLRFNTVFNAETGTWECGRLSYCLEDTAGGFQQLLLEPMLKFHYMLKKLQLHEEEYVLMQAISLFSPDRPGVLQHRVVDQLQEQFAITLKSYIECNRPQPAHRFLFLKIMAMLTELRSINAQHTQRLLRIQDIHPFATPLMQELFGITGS
Summary of the method: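 hPXR-Luc HepG2 cells, 2000/well in 5% charcoal-stripped FBS medium, attached 5 h, then exposed 24 h at 37C to compounds. Viability by CellTiter-Fluor, then luciferase luminescence with ONE-Glo.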

[22] = biological target: Nuclear receptor subfamily 1 group I member 2 (Homo sapiens) (UniProt O75469); assay: Dual reporter qHTS for antagonist of Pregnane X Receptor (hPXR) against the NCATS DSHEA and TCM libraries: Luminescence Readout (AID 1920060); further: 0% is about no effect
Summary of the method: (§2)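 Rifampicin-stimulated (2 uM final) hPXR-luciferase HepG2 cells were treated for 24 h with DSNP/TCM substances. Viability came from CellTiter-Fluor fluorescence, reporter activity from ONE-Glo luminescence.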

[23] = Dual reporter qHTS for antagonist of Pregnane X Receptor (hPXR) against the NCATS DSHEA and TCM libraries: Fluorescence Readout (AID 1920061); further: 0% is about no effect
Summary of the method: as §2

[24] = biological target: Nuclear receptor subfamily 1 group I member 2 (Rattus norvegicus) (UniProt Q9R1A7); assay: qHTS assay for small molecule activators of the rat pregnane X receptor (rPXR) signaling pathway (AID 651751; call rule not given here; further: 0% is about no effect); conditions: rPXR reporter cells, luciferase (One-Glo), 24 h
Sequence of Nuclear receptor subfamily 1 group I member 2 (Rattus norvegicus) (Q9R1A7 whole entry, looked up): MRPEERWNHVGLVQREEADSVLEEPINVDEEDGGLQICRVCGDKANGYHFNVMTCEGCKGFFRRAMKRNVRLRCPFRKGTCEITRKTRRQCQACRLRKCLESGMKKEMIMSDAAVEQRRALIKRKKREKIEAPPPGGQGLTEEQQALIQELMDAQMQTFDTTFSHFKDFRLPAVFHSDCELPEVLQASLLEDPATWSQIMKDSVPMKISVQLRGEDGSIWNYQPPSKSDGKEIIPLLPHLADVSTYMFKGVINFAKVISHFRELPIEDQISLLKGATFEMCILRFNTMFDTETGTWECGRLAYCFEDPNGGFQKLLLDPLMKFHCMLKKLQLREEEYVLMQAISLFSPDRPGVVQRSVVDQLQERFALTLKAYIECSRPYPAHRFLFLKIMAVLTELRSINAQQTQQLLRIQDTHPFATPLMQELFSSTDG

[25] = qHTS assay for small molecule activators of the human pregnane X receptor (PXR) signaling pathway (AID 720659; call rule not given here; further: 0% is about no effect)

C=CCc1ccc(OC)c(OC)c1
inactive: activation [1] -0.295% and 0.286% | Potency [2] | Potency [3] | outcome [4] | Potency [5] | activation [6] 0.456% and 0.0921% | max response [7] 8.14% and -0.977% | Potency [8] | Potency [9] | Potency [10] | max response [11] -3.29% and -7.51% | max response [12] 3.16% and -7.18% | Potency [13] | outcome [14] | Potency [15] | Potency [16] | Potency [17] | outcome [18] | max response [19] -1.2% | outcome [20] | Potency [21] | outcome [22] | outcome [23] | max response [24] -0.697% and 1.19% | outcome [25]
